# Test results taken from PubChem BioAssay AID504911 (Southern Research Specialized Biocontainment Screening …, 2011).
# Measured potencies and affinities stand elsewhere. Activity calls are given as the source filed them. The rule behind the calls is not given here.
# Assay: THP-1 cell cytotoxicity, cytotoxicity control, set 4 (AID 504911)
# Details: THP-1 cytotoxicity; series mostly up to 100 µM
row,Structure (SMILES),outcome
1,Cc1[nH]c(=S)[nH]c(=O)c1C,inactive
2,Cc1cc(=O)[nH]c(SCC(=O)NC2CCCCC2)n1,inactive
3,CN(C)C(=O)CSc1nc2ccccc2c(=O)[nH]1,inactive
4,COc1c(N2CCNC(C)C2)c(F)cc2c(=O)c(C(=O)O)cn(C3CC3)c12 (configuration not stated),inactive
5,CCOC1OC(=O)C(Cl)=C1Nc1ccccc1C (configuration not stated),inactive
6,O=C(CSc1nc2ccccc2c(=O)[nH]1)NC1CCCCC1,inactive
7,Cc1ccc(NC(=O)COC(=O)CCc2c[nH]c3ccccc23)cc1[N+](=O)[O-],inactive
8,CCC(Sc1nc2ccccc2c(=O)[nH]1)C(=O)NC1CCCCC1 (configuration not stated),inactive
9,CN[C@@H]1[C@H](O[C@H]2[C@H](O[C@H]3[C@H](O)[C@@H](O)[C@H](N=C(N)N)[C@@H](O)[C@@H]3N=C(N)N)O[C@@H](C)[C@]2(O)C=O)O[C@@H](CO)[C@H](O)[C@H]1O,inactive
10,CC[C@@H](CO)NCCN[C@@H](CC)CO,inactive
11,CC(C)CCNC(=O)CSc1nc2c(c(=O)[nH]1)CCC2,inactive
12,COc1ccc(NC(=O)CSc2nc3ccccc3c(=O)[nH]2)cc1,inactive
13,NC(=O)CSc1nc2ccccc2c(=O)[nH]1,inactive
14,NC[C@H]1O[C@H](O[C@H]2[C@H](O)[C@@H](O[C@H]3O[C@H](CO)[C@@H](O)[C@H](N)[C@H]3O)[C@H](N)C[C@@H]2N)[C@H](O)[C@@H](O)[C@@H]1O,inactive
15,O=c1[nH]c(=S)[nH]c2ccccc12,inactive
16,Cc1nc(SCC(=O)NCCC(C)C)[nH]c(=O)c1C,inactive

row,Structure (SMILES),outcome
1,Cc1cnc(SCC(=O)NC2CCCCC2)[nH]c1=O,inactive
2,Cn1c(SCC(=O)NC2CCCCC2)nc2ccccc2c1=O,inactive
3,CCC(Sc1nc2c(c(=O)[nH]1)CCC2)C(=O)Nc1cccc(OC)c1 (configuration not stated),inactive
4,Nc1cc(=O)[nH]c(SCC(=O)NC2CCCCC2)n1,inactive
5,Cc1c[nH]c(=S)[nH]c1=O,inactive
6,Cc1cc(=O)[nH]c(=S)[nH]1,inactive
7,Cc1nc(SCC(=O)NC2CCCCC2)[nH]c(=O)c1C,inactive
8,Cc1nc(SCC(=O)NC2CCCC2)[nH]c(=O)c1C,inactive
9,CN1CCC(NC(=O)CSc2nc3ccccc3c(=O)[nH]2)CC1,inactive
10,CCOC(=O)CSc1nc(C)c(C)c(=O)[nH]1,inactive
11,Cc1ccc(NC(=O)CSc2nc3ccccc3c(=O)[nH]2)cc1Cl,inactive
12,COC(=O)c1ccc(CNc2c(N3CCCC3)c(=O)c2=O)cc1,inactive
13,CC1CCN(C(=O)CSc2nc3ccccc3c(=O)[nH]2)CC1,inactive
14,CCC(Sc1nc2ccccc2c(=O)[nH]1)C(=O)Nc1cccc(OC)c1 (configuration not stated),inactive
15,NNC(=O)c1ccncc1,inactive
16,Cc1nc(SCC(N)=O)[nH]c(=O)c1C,inactive
